The results in this text go back to PubChem BioAssay (NCI).

The structures appear in SMILES notation. The panel holds about 83,000 compounds, 20% with a hit somewhere; the sample as a whole holds those more often.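 Step 1: grow cells in 96-well plates. Step 2: add test compound at a single concentration. Step 3: incubate 48 h. Step 4: record percent growth.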 Unmarked numbers belong to inactive results. Calls of active or inactive are those of the source. The calls were made as follows: active = growth percent below 10; inactive = the rest.

Holding throughout (assay): NCI-60 one-dose screen, 48 h (100 = growth as untreated, 0 = no growth, -100 = all killed)
What all share (settings): 10 µM unless noted

The subject of experiment [1] is SK-MEL-2 melanoma.
The test system of experiment [2] is EKVX NSCLC.
For experiment [3], the system named is SN12C renal.
Experiment [4] concerns UO-31 renal.
Experiment [5] concerns TK-10 renal.
Experiment [6] concerns ACHN renal.
For experiment [7], the system named is CAKI-1 renal.
The test system of experiment [8] is A498 renal.
Experiment [9] deals with CCRF-CEM leukemia.
In experiment [10] the test system is MOLT-4 leukemia.
The subject of experiment [11] is SR leukemia.
For experiment [12], the system named is RPMI-8226 leukemia.
The subject of experiment [13] is OVCAR-8 ovarian.
Experiment [14] deals with OVCAR-5 ovarian.
Experiment [15] relates to OVCAR-4 ovarian.
For experiment [16], the system named is SK-OV-3 ovarian.
Experiment [17] has as its system IGROV1 ovarian.
In experiment [18] the test system is OVCAR-3 ovarian.
Experiment [19] has as its system HS 578T breast.
In experiment [20] the test system is NCI/ADR-RES ovarian.

As for `Cc1ccc(C)c(/C=C2\CN(C(=O)OC(C)(C)C)C/C(=C\c3cc(C)ccc3C)C2=O)c1`, the growth is 82% in experiment [1]; 82.8% in experiment [2]; 31.4% in experiment [3]; 61.1% in [4]; 89.1% in experiment [5]; 15.5% in experiment [6]. In addition, the growth in experiment [7] was 45.2%; in [8] it was 73%; in experiment [9], 4.98% (active); in experiment [10] it was 7.4% (active); in experiment [11], 0.122% (active); in experiment [12], -24.4% (active). The growth is 12.7% in experiment [13]; 86.1% in [14]; 22% in experiment [15]; 87.7% in [16]; 78.1% in experiment [17]; 13.1% in experiment [18]. Moreover, the growth was 43.9% in experiment [19] and 26.5% in experiment [20].

Regarding `O=C(Cc1ccccc1)Nc1cccc(N=Cc2ccccc2O)c1`, the growth was 116% in experiment [1]; 104% in experiment [2]; 96.6% in experiment [3]; 77.6% in experiment [4]; 103% in [5]; 110% in [6]. For the same molecule, the growth in experiment [7] is 80.8%; in experiment [8], 115%; in experiment [9] it was 106%; in [10] it was 101%; in experiment [11], 117%; in [12] it was 113%. Besides, the growth in [13] was 98%; in [14] it was 114%; in [15], 102%; in [16], 106%; in experiment [17], 111%; in experiment [18], 93.2%. The growth in experiment [19] is 108%; in experiment [20], 105%.

As to `O=C(Nc1ccccc1N1CCCC1=O)c1oc2ccc(F)cc2c1-c1cnn(-c2ccccc2)c1`, the growth in experiment [1] is 72.8% [50 µM]; in experiment [2] it was 58.3% [50 µM]; in [3], 48.5% [50 µM]; in [4] it was 9.1% [50 µM] (active); in [5], 95.4% [50 µM]; in [6], 46% [50 µM]. For the same molecule, the growth was 35.7% [50 µM] in experiment [7]; 29.2% [50 µM] in [8]; 56.6% [50 µM] in experiment [9]; 37% [50 µM] in [10]; 61.6% [50 µM] in experiment [11]; 32.3% [50 µM] in experiment [12]. For the same molecule, the growth in experiment [13] is 20.5% [50 µM]; in experiment [14], 87.8% [50 µM]; in [15] it was 57.6% [50 µM]; in experiment [16], 56.5% [50 µM]; in [17], 65.7% [50 µM]; in [18], 72.4% [50 µM]. The growth in experiment [19] is 41.4% [50 µM]; in experiment [20], 40.4% [50 µM].

For the molecule `COc1cc(/C=C/C(=O)/C=C(O)/C=C/c2ccc(OC(=O)C34CC5CC(CC(C5)C3)C4)c(OC)c2)ccc1OC(=O)C12CC3CC(CC(C3)C1)C2`, the growth in [1] is 101%; in experiment [2], 101%; in experiment [3], 95.5%; in [4], 69.3%; in [5], 97%; in experiment [6] it was 99%. Moreover, the growth in experiment [7] is 91.3%; in experiment [8], 102%; in experiment [9], 103%; in [10] it was 116%; in experiment [11], 120%; in experiment [12], 105%. The growth in experiment [13] is 104%; in [14], 97.1%; in experiment [15], 104%; in experiment [16] it was 114%; in experiment [17] it was 92.5%; in [18] it was 109%. Further, the growth in experiment [19] was 94.2%; in [20], 104%.

In the case of `CC/C=C\CCC/C=C1/C(=O)C=C[C@@H]1C/C=C\CCCC(=O)OC`, the growth in [1] was 87.3%; in experiment [2], 99.3%; in [3], 11.6%; in experiment [4], 69.8%; in experiment [5], 100%; in experiment [6] it was 42.9%. Further, the growth in experiment [7] is 54.1%; in [8], 95.9%; in [9], 3.2% (active); in [10], 3.52% (active); in [11] it was 2.36% (active); in experiment [12], 1.41% (active). Further, the growth is 14.2% in experiment [13]; 73.5% in experiment [14]; 76.6% in [15]; 119% in experiment [16]; 84.2% in experiment [17]; 26.7% in experiment [18]. The figures for the growth in experiment [19] and in [20] were 37.2% and 25.9%, respectively.

On to `Cc1ccc(-c2nc(SCc3nc4cc(Cl)c(Cl)cc4[nH]3)[nH]c(=O)c2C#N)cc1`, for which the growth in [1] is 90.1%; in experiment [2], 96.4%; in experiment [3], 102%; in experiment [4], 81.7%; in experiment [5], 99.3%; in experiment [6], 106%. Besides, the growth in experiment [7] is 88.3%; in experiment [8] it was 112%; in experiment [9], 111%; in experiment [10] it was 101%; in experiment [11] it was 96.7%; in [12], 115%. Moreover, the growth in experiment [13] was 98.2%; in [14], 101%; in experiment [15], 105%; in experiment [16], 96.2%; in [17], 99.6%; in [18], 99.9%. Also, the growth in experiment [19] is 102%; in experiment [20], 111%.

Turning to `CCC1S/C(=N\N=C(\C)c2cc3cc(Cl)ccc3o2)N(c2ccccc2)C1=O` (stereo not given), the growth was 299% in experiment [1]; 102% in experiment [2]; 118% in [3]; 145% in experiment [4]; 88% in [5]; 103% in experiment [6]. Moreover, the growth was 60.1% in [7]; 22.2% in experiment [8]; -53.2% (active) in experiment [9]; 36.4% in experiment [10]; 85.1% in experiment [11]; 83.7% in experiment [12]. Further, the growth in experiment [13] was 126%; in [14] it was 100%; in [15], 107%; in experiment [16], 108%; in [17] it was 671%; in [18], 75.5%. The growth in experiment [19] was 52.4%; in [20], 90.8%.
